Here are results for 20 molecules from paper PMC11062922 (Nature Chemical Biology, 2023).

Where two headings read alike, the source gives them in different places.

Design in all cases: species or system human, MV4-11 + K-562 + COLO205 + SK-N-BE2 + OVCAR-8
One experiment relates to AURKB. As to conditions: read-out: apparent Kd, compound concentrations: 100 nM and 1000 nM (sheet 'Samples'), n = 1.
A further experiment relates to CIT. The note with it: read-out: apparent Kd; compound concentrations:100 nM and 1000 nM (sheet 'Samples'); n = 1.
For another experiment, the system named is TTK. As to conditions: read-out: apparent Kd, n = 1.
The subject of the next experiment is ABL2. The note with it: read-out: apparent Kd, n = 1.
The next experiment concerns PIK3CD. As to conditions: read-out: apparent Kd, compound concentrations: 100 nM and 1000 nM (sheet 'Samples'), n = 1.
The next experiment deals with PTK6. As to conditions: read-out: apparent Kd; compound concentrations: 100 nM and 1000 nM (sheet 'Samples'), CATDS: 2.16089189660327E-2; n = 1.
The subject of the next experiment is RPS6KB1. As to conditions: read-out: apparent Kd, compound concentrations: 100 nM and 1000 nM (sheet 'Samples'), n = 1.
The subject of a further experiment is ACVR1B. As to conditions: read-out: apparent Kd; compound concentrations:100 nM and 1000 nM (sheet 'Samples'); n = 1.
Another experiment concerns RPS6KA3. As to conditions: read-out: apparent Kd, compound concentrations: 100 nM and 1000 nM (sheet 'Samples'), n = 1.
A further experiment deals with EPHB1. The note with it: read-out: apparent Kd; compound concentrations:100 nM and 1000 nM (sheet 'Samples'); n = 1.
The next experiment deals with CDC42BPB. The note with it: read-out: apparent Kd; compound concentrations: 100 nM and 1000 nM (sheet 'Samples'), CATDS: 1.0245441654914001E-2; n = 1.
In another experiment the test system is MAP3K11. As to conditions: read-out: apparent Kd, n = 1.
In the next experiment the test system is NUAK2. The note with it: read-out: apparent Kd, compound concentrations: 100 nM and 1000 nM (sheet 'Samples'), n = 1.
The next experiment deals with PAK6. The note with it: read-out: apparent Kd; compound concentrations: 100 nM and 1000 nM (sheet 'Samples'), CATDS: 6.8069472857734698E-3; n = 1.
In the next experiment the test system is PKN2. The note with it: read-out: apparent Kd; compound concentrations: 100 nM and 1000 nM (sheet 'Samples'), CATDS: 1.4426641074697899E-2; n = 1.
The test system of the next experiment is PRKCA. As to conditions: read-out: apparent Kd, compound concentrations: 100 nM and 1000 nM (sheet 'Samples'), n = 1.
The mark [1] stands for this setting: compound concentrations:100 nM and 1000 nM (sheet 'Samples').

Take `CN(c1ccc(NC(=O)NCCN2CCOCC2)cc1)c1ccnc(Nc2ccc(CS(C)(=O)=O)cc2)n1.Cl` [GW830365A]: in the experiment on AURKB (CATDS: 8.1167400456920294E-2), the potency estimated from few doses was 384 nM. Take `CN(C)CC(O)COc1ccc(Nc2nccc(-c3cnn4nc(N5CCOCC5)ccc34)n2)cc1` (stereo not shown) [GW767488X]: the results for the potency estimated from few doses with CIT and in the experiment with TTK (setting [1]) were 998 nM and 2040 nM, respectively. For the molecule `Cc1ccccc1-n1ncc(C(=O)c2ccccc2)c1N` [RO1151248-000], the potency estimated from few doses in the experiment with ABL2 (compound concentrations: 100 nM and 1000 nM (sheet 'Samples'), CATDS: 2.8713823072650399E-2) is 630 nM; with PIK3CD (CATDS: 6.44780865676087E-2), 184 nM; in the experiment with PTK6, 1160 nM. For the molecule `CS(=O)(=O)Nc1cccc(-c2ccc3c(NC(=O)C4CC4)n[nH]c3c2)c1` [SB-742864], the potency estimated from few doses in the experiment on PIK3CD (CATDS: 0.40980617743007602) is 162 nM. Consider `COc1cc(Nc2nccc(N3CCC(NC(=O)c4cccc(NC(C)=O)c4)C3)n2)cc(OC)c1OC` (stereo not shown) [GSK1379754A], for which the potency estimated from few doses in the experiment with RPS6KB1 (CATDS: 8.2773531247457094E-2) was 1830 nM. Consider `CC(C)Nc1cc(-c2ccc3c(N)n[nH]c3c2)nc(N)n1` [GSK2221681A], for which the potency estimated from few doses in the experiment with ACVR1B is 803 nM. For `COc1cc[nH]c1/C=C1\C(=O)Nc2ccc(F)c(C#CC3(O)CCNCC3)c21.Cl` [RO0282986-001], the potency estimated from few doses was 868 nM with RPS6KA3 (CATDS: 1.1263723561624001E-2); 1690 nM in the experiment on TTK (compound concentrations: 100 nM and 1000 nM (sheet 'Samples'), CATDS: 9.4369633718921209E-3).

`CC(=O)N[C@@H](Cc1ccc(OP(=O)(O)O)cc1)C(=O)N[C@H]1CCC(=O)N2CCC[C@@H](C(=O)NCc3ccc(Cl)cc3)N2C1=O` [RO0325308-000]: the potency estimated from few doses was 60.3 nM in the experiment on ABL2 (setting [1]) and 71.6 nM with EPHB1. `Cc1n[nH]c2cc(Nc3ccnc(Nc4cccc(CN5CCOCC5)c4)n3)ccc12` [GW682569X]: in the experiment with PIK3CD (CATDS: 0.35370860335397603), the potency estimated from few doses is 121 nM. Regarding `COC(=O)c1cccc(NC(=O)NC2CCN(c3ccnc(Nc4cc(OC)c(OC)c(OC)c4)n3)C2)c1` (stereo not shown) [GSK1379767A], in the experiment on PIK3CD (CATDS: 0.49933192218353101), the potency estimated from few doses was 112 nM. Regarding `O=C(O)C(F)(F)F.O=C(O)C(F)(F)F.O=c1[nH]ccc2nc(N[C@@H]3CCCNC3)nc(Nc3ccc(S(=O)(=O)N4CCOCC4)cc3)c12.O=c1[nH]ccc2nc(N[C@@H]3CCCNC3)nc(Nc3ccc(S(=O)(=O)N4CCOCC4)cc3)c12` [GSK2177277A], the potency estimated from few doses in the experiment on AURKB (CATDS: 9.0566947478628902E-3) was 373 nM; in the experiment with CDC42BPB, 255 nM; in the experiment on MAP3K11 (compound concentrations: 100 nM and 1000 nM (sheet 'Samples'), CATDS: 9.6570166700827697E-3) it was 305 nM; in the experiment on NUAK2 (CATDS: 4.5069810988754302E-2) it was 13.3 nM; with PAK6 it was 1140 nM; with PKN2, 105 nM. The potency estimated from few doses was 383 nM in the experiment on PRKCA (CATDS: 8.97994124779509E-3); 573 nM in the experiment with RPS6KA3 (CATDS: 8.0041967490872001E-3); 1950 nM in the experiment on TTK (compound concentrations: 100 nM and 1000 nM (sheet 'Samples'), CATDS: 6.1777236356659101E-3). Turning to `CN[C@H](C#Cc1c(F)ccc2c1/C(=C/c1[nH]ccc1OC)C(=O)N2)CO.Cl` [RO0283049-001], in the experiment with TTK (compound concentrations: 100 nM and 1000 nM (sheet 'Samples'), CATDS: 1.9624563492428401E-2), the potency estimated from few doses was 2080 nM. As for `CNCC1CCn2c(c(C3=C(c4cn(C)c5ccccc45)C(=O)NC3=O)c3ccccc32)C1` (stereo not shown) [RO0318676-000], the values for the potency estimated from few doses in the experiment on PRKCA (CATDS: 0.32206529387914401), with RPS6KA3 (CATDS: 2.8652335073443402E-2) and in the experiment on RPS6KB1 (CATDS: 3.9813258984907299E-2) were 11.4 nM, 1620 nM and 600 nM, respectively. For `NS(=O)(=O)c1ccc(NC=C2C(=O)Nc3ccc4ncsc4c32)cc1` [GW589933X], the potency estimated from few doses in the experiment on AURKB (CATDS: 1.80896314222295E-2) is 1370 nM; in the experiment on NUAK2 (CATDS: 1.7918277394981801E-2) it was 1420 nM; with TTK (compound concentrations: 100 nM and 1000 nM (sheet 'Samples'), CATDS: 2.1205991954571499E-2) it was 817 nM.

In the case of `CC(C)(CO)CNC(=O)c1ccc2c(c1)/C(=N/Nc1ccc(S(N)(=O)=O)cc1)C(=O)N2` [GW301784X], the potency estimated from few doses in the experiment on TTK (setting [1]) was 983 nM. As for `NS(=O)(=O)c1ccc(N/C=C2\C(=O)Nc3ccc4ncsc4c32)cc1` [GW297361X], the potency estimated from few doses in the experiment on TTK (compound concentrations: 100 nM and 1000 nM (sheet 'Samples'), CATDS: 3.2979280004825598E-2) was 1400 nM.

Consider `COc1cc[nH]c1/C=C1\C(=O)Nc2ccc([N+](=O)[O-])c(N3CC[C@@H](O)C3)c21` [RO0504985-000], for which the potency estimated from few doses with NUAK2 (CATDS: 3.1931655972065397E-2) is 1490 nM.

For `COc1cc2ncn(-c3cc(OCc4ccccc4S(C)(=O)=O)c(C#N)s3)c2cc1OC` [GSK319347A], the potency estimated from few doses in the experiment on AURKB (CATDS: 0.10534744790645301) is 893 nM.

Take `COc1cc[nH]c1/C=C1\C(=O)Nc2ccc(F)c(C#C[C@@H](O)[C@@H](N)[C@@H](C)O)c21` [RO0283120-000]: in the experiment with TTK (setting [1]), the potency estimated from few doses was 1180 nM. `O=C(Nc1n[nH]c2nc(-c3ccccc3O)ccc12)C1CC1` [SB-711880]: the potency estimated from few doses in the experiment on MAP3K11 (setting [1]) is 1520 nM.
